What was measured:
Details in all cases: Compound Concentration (nM):1000
[1] = tested on: INSRR
[2] = tested on: INSR
[3] = tested on: IRAK1
[4] = tested on: IRAK3
[5] = tested on: IRAK4
[6] = tested on: ITK
[7] = tested on: JAK1(JH1domain-catalytic)
[8] = tested on: JAK1(JH2domain-pseudokinase)
[9] = tested on: JAK2(JH1domain-catalytic)
[10] = tested on: JAK3(JH1domain-catalytic)
[11] = tested on: T1, JNK1
T1 construct: gene MAPK8

[12] = tested on: T2, JNK2
T2 construct: gene MAPK9

[13] = tested on: T3, JNK3
T3 construct: gene MAPK10

[14] = tested on: KIT(A829P)
[15] = tested on: KIT(D816H)
[16] = tested on: KIT(D816V)
[17] = tested on: KIT(L576P)
[18] = tested on: KIT(V559D)
[19] = tested on: KIT(V559D,T670I)
[20] = tested on: KIT(V559D,V654A)
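Also: KINOMEscan scanMAX binding as percent activity remaining versus control; lower means stronger binding.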

| SMILES | Percent Control [1] [%] | Percent Control [2] [%] | Percent Control [3] [%] | Percent Control [4] [%] | Percent Control [5] [%] | Percent Control [6] [%] | Percent Control [7] [%] | Percent Control [8] [%] | Percent Control [9] [%] | Percent Control [10] [%] | Percent Control [11] [%] | Percent Control [12] [%] | Percent Control [13] [%] | Percent Control [14] [%] | Percent Control [15] [%] | Percent Control [16] [%] | Percent Control [17] [%] | Percent Control [18] [%] | Percent Control [19] [%] | Percent Control [20] [%] |
| --- | --- | --- | --- | --- | --- | --- | --- | --- | --- | --- | --- | --- | --- | --- | --- | --- | --- | --- | --- | --- |
| COc1cc(/C=N/Nc2ncnc3[nH]ncc23)ccc1O [GW578748X] | 100 | 94 | 31 | 100 | 61 | 100 | 100 | 0.6 | 47 | 47 | 40 | 49 | 37 | 36 | 26 | 22 | 51 | 44 | 100 | 52 |
| Nc1ncnc2occ(-c3ccc(NC(=O)Nc4cc(C(F)(F)F)ccc4F)cc3)c12 [GW770249X] | 100 | 90 | 95 | 100 | 100 | 100 | 79 | 80 | 62 | 100 | 99 | 9.2 | 100 | 7.5 | 32 | 14 | 0 | 0 | 0.5 | 7.5 |
| CC1=C(C(=O)Nc2ccc3[nH]ncc3c2)C(c2ccc(Cl)c(Cl)c2)CC(=O)N1 (centres unmarked) [GSK299115A] | 100 | 100 | 88 | 56 | 100 | 74 | 41 | 86 | 13 | 9.3 | 84 | 73 | 77 | 79 | 78 | 94 | 100 | 100 | 94 | 100 |
| Cl.c1ccc(Cc2nc3ccc(Nc4ncnc5ccccc45)cc3[nH]2)cc1 [GR269666A] | 100 | 100 | 100 | 100 | 100 | 100 | 100 | 88 | 100 | 100 | 91 | 100 | 100 | 100 | 100 | 100 | 100 | 91 | 100 | 85 |
| CCS(=O)(=O)c1ccc(OC)c(Nc2ncc(-c3cccc(F)c3)o2)c1 [GW621970X] | 100 | 100 | 48 | 100 | 61 | 100 | 100 | 98 | 100 | 75 | 69 | 92 | 94 | 63 | 51 | 39 | 3 | 4.8 | 35 | 90 |
| NS(=O)(=O)c1ccc(Nc2ncc(-c3ccccc3)o2)cc1 [GW572399X] | 100 | 100 | 99 | 100 | 100 | 90 | 100 | 87 | 100 | 71 | 64 | 100 | 99 | 92 | 100 | 100 | 37 | 26 | 92 | 100 |
| CCn1c(-c2nonc2N)nc2c(C#CC(C)(C)O)nc(OCCNC)cc21.Cl [GSK949675] | 100 | 100 | 92 | 100 | 88 | 100 | 100 | 100 | 96 | 87 | 97 | 100 | 96 | 98 | 22 | 13 | 100 | 100 | 100 | 100 |
| COc1cc2ncnc(Nc3ccc4c(cnn4Cc4ccccc4)c3)c2cc1OC.Cl [GW282449A] | 100 | 100 | 100 | 100 | 100 | 100 | 100 | 92 | 100 | 100 | 100 | 100 | 100 | 100 | 100 | 100 | 100 | 98 | 100 | 93 |
| COc1ccccc1-c1cc(/C=C2\C(=O)Nc3ncc(Br)cc32)cc(Br)c1O [GW442130X] | 100 | 87 | 74 | 100 | 85 | 100 | 100 | 100 | 82 | 55 | 52 | 43 | 30 | 100 | 100 | 100 | 76 | 65 | 100 | 62 |
| COc1cc2ncn(-c3cc(O[C@H](C)c4ccccc4Cl)c(C(N)=O)s3)c2cc1OC [GSK237701A] | 100 | 100 | 64 | 70 | 98 | 82 | 100 | 70 | 46 | 100 | 88 | 79 | 81 | 11 | 14 | 14 | 34 | 33 | 12 | 81 |
| NS(=O)(=O)c1ccc(N/N=C2\C(=O)Nc3ccc(-c4cnco4)cc32)cc1 [GW276655] | 83 | 73 | 79 | 100 | 90 | 93 | 100 | 31 | 54 | 16 | 87 | 83 | 83 | 79 | 69 | 100 | 55 | 58 | 100 | 100 |
| COc1ccc2c(-c3ccnc(Nc4cccc(OC(F)(F)F)c4)n3)cnn2n1 [GW810372X] | 100 | 90 | 19 | 80 | 100 | 100 | 100 | 7.5 | 62 | 65 | 22 | 60 | 41 | 83 | 77 | 87 | 88 | 88 | 86 | 100 |
| CCS(=O)(=O)c1ccc(OC)c(Nc2ncc(-c3cccc(OC)c3)o2)c1 [GW580509X] | 100 | 95 | 90 | 100 | 100 | 100 | 100 | 97 | 94 | 62 | 76 | 89 | 95 | 83 | 52 | 42 | 0 | 2.3 | 66 | 79 |
| Cl.O=C(Nc1ccc(Oc2ccc3[nH]c(NC(=O)c4ccco4)nc3c2)cc1)Nc1cc(C(F)(F)F)ccc1F [GW683134A] | 100 | 88 | 91 | 100 | 89 | 97 | 100 | 90 | 94 | 87 | 85 | 86 | 100 | 15 | 96 | 48 | 0 | 0 | 2.3 | 10 |
| CN(C)c1cc2c(Nc3ccc4c(cnn4Cc4ccccc4)c3)ncnc2cn1 [GW282974X] | 100 | 63 | 100 | 100 | 100 | 87 | 100 | 92 | 100 | 99 | 87 | 92 | 82 | 70 | 62 | 90 | 100 | 100 | 96 | 100 |
| COc1cc(C=NNc2ncnc3c2cnn3-c2ccccc2)ccc1O [GW513184X] | 100 | 100 | 43 | 28 | 72 | 100 | 100 | 84 | 72 | 81 | 99 | 94 | 82 | 100 | 84 | 40 | 17 | 35 | 65 | 74 |
| Cl.O=S1CCN(Cc2ccc(-c3ccc4ncnc(Nc5ccc(OCc6ccccc6)c(F)c5)c4c3)o2)CC1 [GW576924A] | 100 | 100 | 100 | 100 | 100 | 100 | 100 | 89 | 100 | 100 | 100 | 100 | 100 | 100 | 100 | 100 | 100 | 100 | 94 | 100 |
| COc1ccc(COc2ccc(Cc3cnc(N)nc3N)cc2OC)cc1 [GW632580X] | 100 | 69 | 99 | 100 | 95 | 89 | 100 | 89 | 92 | 77 | 85 | 93 | 94 | 100 | 68 | 96 | 93 | 96 | 100 | 100 |
| C[C@@H](Oc1cc(-n2cnc3ccc(OC4CCN(C)CC4)cc32)sc1C(N)=O)c1ccccc1Cl [GSK579289A] | 90 | 64 | 73 | 83 | 94 | 77 | 100 | 75 | 75 | 7.2 | 82 | 98 | 96 | 49 | 1.7 | 48 | 31 | 30 | 41 | 95 |
